Measurements published in PubChem BioAssay AID1159580 (chemical genetic matrix, 2015).
Several values for one entry are separate records, joined by “and”; a condition that tells them apart may be missing. Identical values can stand only once. The whole screen tested about 5,500 compounds, of which about 2,000 (36%) were called active. About 18% were inconclusive and are not listed. Rule as the data show it: active = normalized growth mostly below about 0.91 (no sharp cut-off); inconclusive = no clear call, values can overlap the other calls; inactive = mostly above about 0.92. The list shows a part of the results.

Assay: chemical genetic growth profiling, strain panel (AID 1159580);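 also: tested at 20 µM; growth read once vehicle control cultures reached saturation at 30 °C; 1 = growth at the plate median or of vehicle wells; lower values mean less growth of the strain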
Settings: S. cerevisiae deletion strains, growth OD

Measured: normalized growth

COC(=O)[C@H]1[C@H]2C[C@H]3c4[nH]c5cc(OC)ccc5c4CCN3C[C@H]2C[C@@H](OC(=O)c2cc(OC)c(OC)c(OC)c2)[C@@H]1OC
inactive: locus YAL021C, strain ccr4, stronger effect = lower value 0.989 | locus YAL026C, strain drs2, stronger effect = lower value 1.02 | locus YAL030W, strain snc1, stronger effect = lower value 1.01 | locus YBL061C, strain skt5, stronger effect = lower value 1.02 | locus YBR009C, strain hhf1, stronger effect = lower value 0.996 | locus YBR021W, strain FUR4, stronger effect = lower value 0.998 | locus YBR023C, strain chs3, stronger effect = lower value 1.01 | locus YBR171W, strain sec66, stronger effect = lower value 1.02 | locus YBR229C, strain ROT2, stronger effect = lower value 1 | locus YBR231C, strain swc5, stronger effect = lower value 1.01 | locus YBR279W, strain paf1, stronger effect = lower value 1.01 | locus YCL011C, strain gbp2, stronger effect = lower value 1.01 | locus YCL016C, strain dcc1, stronger effect = lower value 1.01 | locus YCL029C, strain bik1, stronger effect = lower value 0.971 | locus YCL061C, strain MRC1, stronger effect = lower value 1.01 | locus YCL069W, strain vba3, stronger effect = lower value 1.01 | locus YCR088W, strain abp1, stronger effect = lower value 1.01 | locus YDL005C, strain med2, stronger effect = lower value 1.01 | locus YDL035C, strain GPR1, stronger effect = lower value 1.05 | locus YDL040C, strain nat1, stronger effect = lower value 1.01 | locus YDL074C, strain BRE1, stronger effect = lower value 0.976 | locus YDL101C, strain DUN1, stronger effect = lower value 0.986 | locus YDL185W, strain tfp1, stronger effect = lower value 0.966 | locus YDL192W, strain arf1, stronger effect = lower value 1.02 | locus YDR001C, strain nth1, stronger effect = lower value 1.01 | locus YDR069C, strain doa4, stronger effect = lower value 1 | locus YDR101C, strain arx1, stronger effect = lower value 0.977 | locus YDR137W, strain rgp1, stronger effect = lower value 1.03 | locus YDR159W, strain sac3, stronger effect = lower value 1.02 | locus YDR162C, strain NBP2, stronger effect = lower value 1.02 | locus YDR195W, strain ref2 1 | locus YDR297W, strain sur2, stronger effect = lower value 1.01 | locus YDR318W, strain mcm21, stronger effect = lower value 0.992 | locus YDR334W, strain swr1, stronger effect = lower value 1.02 | locus YDR335W, strain msn5, stronger effect = lower value 1.02 | locus YDR388W, stronger effect = lower value 0.983 | locus YDR392W, strain spt3, stronger effect = lower value 0.925 | locus YDR502C, strain sam2, stronger effect = lower value 0.929 | locus YEL003W, strain gim4, stronger effect = lower value 1.02 | locus YEL037C, strain rad23, stronger effect = lower value 1.02 | locus YEL061C, strain CIN8 (second series), stronger effect = lower value 1.01 | locus YEL061C, strain CIN8, stronger effect = lower value 1 | locus YER015W, strain faa2, stronger effect = lower value 1 | locus YER016W, strain bim1, stronger effect = lower value 1.01 | locus YER110C, stronger effect = lower value 0.975 | locus YER111C, strain swi4, stronger effect = lower value 1.01 | locus YER155C, strain BEM2 (second series), stronger effect = lower value 0.975 | locus YER155C, strain BEM2, stronger effect = lower value 1 | locus YER167W, strain BCK2, stronger effect = lower value 1.01 | locus YFR010W, strain ubp6, stronger effect = lower value 1.01 | locus YGL078C, strain dbp3, stronger effect = lower value 1.02 | locus YGL086W, strain mad1, stronger effect = lower value 0.999 | locus YGL167C, strain pmr1, stronger effect = lower value 1.02 | locus YGL173C, strain kem1, stronger effect = lower value 1.02 | locus YGL227W, strain vid30, stronger effect = lower value 1.01 | locus YGL240W, strain doc1, stronger effect = lower value 0.997 | locus YGL248W, strain PDE1, stronger effect = lower value 0.987 | locus YGL253W, strain hxk2, stronger effect = lower value 1.02 | locus YGR135W, strain pre9, stronger effect = lower value 1 | locus YGR252W, strain gcn5, stronger effect = lower value 1.06 | locus YHR013C, strain ard1, stronger effect = lower value 0.995 | locus YHR027C, strain rpn1, stronger effect = lower value 1.02 | locus YHR030C, strain SLT2, stronger effect = lower value 1.01 and 0.978 | locus YHR079C, strain IRE1 (second series), stronger effect = lower value 0.982 | locus YHR079C, strain IRE1, stronger effect = lower value 0.968 | locus YHR094C, strain hxt1, stronger effect = lower value 0.993 | locus YHR129C, strain ARP1, stronger effect = lower value 1 | locus YHR142W, strain chs7, stronger effect = lower value 1.01 | locus YHR200W, strain rpn10, stronger effect = lower value 0.992 | locus YIL066C, strain RNR3, stronger effect = lower value 1.01 | locus YIL073C, strain SPO22, stronger effect = lower value 0.923 | locus YIL125W, strain kgd1, stronger effect = lower value 1.02 | locus YIR030C, strain dcg1, stronger effect = lower value 0.994 | locus YJL092W, strain hpr5, stronger effect = lower value 1.01 | locus YJL095W, strain BCK1 (second series), stronger effect = lower value 1.01 | locus YJL095W, strain BCK1, stronger effect = lower value 0.958 and 0.964 | locus YJL115W, strain asf1, stronger effect = lower value 1.01 | locus YJL129C, strain trk1, stronger effect = lower value 1 | locus YJL134W, strain LCB3, stronger effect = lower value 0.996 | locus YJL154C, strain vps35, stronger effect = lower value 1 | locus YJL164C, strain tpk1, stronger effect = lower value 1 | locus YJL166W, strain qcr8, stronger effect = lower value 0.987 | locus YJL168C, strain set2, stronger effect = lower value 0.991 | locus YJL187C, strain SWE1 (second series), stronger effect = lower value 0.979 | locus YJL187C, strain SWE1, stronger effect = lower value 1.01 | locus YJR043C, strain POL32, stronger effect = lower value 1.07 | locus YJR066W, strain TOR1, stronger effect = lower value 0.92 | locus YJR075W, strain HOC1, stronger effect = lower value 0.982
